Most compounds without a hit are left out; they make up all but 13% or so of the library.
ALDH1A1 inh – qHTS Assay for Inhibitors of Aldehyde Dehydrogenase 1 (ALDH1A1) | Purified ALDH1A1, NADH fluorescence, propionaldehyde substrate | Potency, µM (top dose mostly 75.3 µM), for the others: at the highest dose activity, negative = inhibition, hits mostly inhibitors | actives 7.3% (n = 220,000) | Aldehyde dehydrogenase 1A1 (Homo sapiens), P00352 | AID 1030, 2008; active = well fitted inhibition curve with a large enough effect, not every such curve was filed as active; inconclusive = small, poorly fitted or top-dose-only effect, or another doubt; inactive = no such curve, though single readings can be large or run the other way;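 also: potency is read from the fitted curve at half-maximal effect; plate controls were no enzyme wells and a reference inhibitor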
KDM4E inh – qHTS Assay for Inhibitors of Human Jumonji Domain Containing 2E (JMJD2E) | Lysine-specific demethylase 4E (Homo sapiens), B2RXH2 | JMJD2E catalytic domain, FDH-coupled NADH fluorescence (FDH is formaldehyde dehydrogenase) | Potency, µM (titrated, usually from 57.1 µM), for the others: at the top dose activity change, negative = inhibition, most hits filed as inhibitors | actives 1.6% (n = 230,000) | AID 2147, 2009; active = well fitted inhibition curve with a large enough effect, not every such curve was filed as active; inconclusive = small, poorly fitted or top-dose-only effect, or another doubt; inactive = no such curve, though single readings can be large or run the other way;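 also: potency is read from the fitted curve at half-maximal effect; 0% = wells with enzyme and -100% = buffer wells without enzyme; nearly all actives have a fitted effect of over 50% in size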
Target sequence (B2RXH2 1-337 limits assumed): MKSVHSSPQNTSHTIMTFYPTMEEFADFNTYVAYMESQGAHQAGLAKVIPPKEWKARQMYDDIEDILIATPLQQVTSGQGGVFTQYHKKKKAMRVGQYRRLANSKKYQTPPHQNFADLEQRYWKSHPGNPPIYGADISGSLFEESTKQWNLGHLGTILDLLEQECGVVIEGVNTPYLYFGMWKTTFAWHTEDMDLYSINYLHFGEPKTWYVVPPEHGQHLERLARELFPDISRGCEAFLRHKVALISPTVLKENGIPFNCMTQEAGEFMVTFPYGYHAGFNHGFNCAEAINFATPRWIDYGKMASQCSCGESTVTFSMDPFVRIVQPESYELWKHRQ
G9a inh – qHTS Assay for Inhibitors of Histone Lysine Methyltransferase G9a. Histone-lysine N-methyltransferase EHMT2 (Homo sapiens), Q96KQ7. actives 8.8% (n = 350,000). Potency, µM (doses to about 102 µM), for inactives: top-dose activity, negative = inhibition, usual class: inhibitors. G9a H3K9 monomethylation, AlphaScreen, 2 h; also: potency is read from the fitted curve at half-maximal effect; % is scaled to controls: 0 for no effect and ±100 for the full control effect; nearly all actives have a fitted effect of over 75% in size
Target sequence (Q96KQ7 913-1193 limits assumed): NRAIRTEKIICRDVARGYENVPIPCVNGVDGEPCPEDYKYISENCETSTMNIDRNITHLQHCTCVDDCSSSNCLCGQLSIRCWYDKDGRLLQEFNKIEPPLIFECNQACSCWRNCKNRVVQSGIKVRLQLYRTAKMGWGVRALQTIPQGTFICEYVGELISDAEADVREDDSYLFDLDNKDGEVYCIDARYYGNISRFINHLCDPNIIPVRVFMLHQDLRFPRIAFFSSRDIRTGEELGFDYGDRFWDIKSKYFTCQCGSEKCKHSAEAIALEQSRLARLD
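Signal arises when biotinylated H3K9 peptide, once monomethylated, bridges streptavidin donor and antibody-captured acceptor beads. Enzyme at 20 nM was preincubated 15 min with test compounds; peptide 500 nM and SAM 20 uM then reacted for 2 h.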
miR-21 reporter – qHTS Assay for Modulators of miRNAs and/orActivators of miR-21 | HeLa miR-21 FLuc reporter, luciferase, 48 h | Potency, µM (highest dose often 38.3 µM), for the others: top-dose activity change, positive = activation, hits mostly activators | 340,000 tested, under 10 active;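 also: % of control where 0% means no effect; miR-21 action dims this reporter so a rising signal means less miR-21 action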
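HeLa cells stably expressing CMV-driven firefly luciferase with a downstream miR-21 binding sequence, endogenously expressing miR-21, were treated with titrations (up to about 40uM final) for 48 hours at 37 degree Celsius. Luciferase luminescence was read after lysis.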
LMNA splice mod – qHTS Assay for Modulators of Lamin A Splicing; HeLa LMNA splicing GFP/RFP minigene ratio, 48 h; Potency, µM (series often up to 46.1 µM), for the others: at the highest dose ratio change, negative = inhibition, most hits filed as inhibitors; actives 0.01% (n = 200,000); active = well fitted inhibition curve with a large enough effect in the signal ratio, with a control signal flat, not every such curve was filed as active; inconclusive = small, poorly fitted or top-dose-only effect, or effect the other way, or a change in a side signal; the % refers to the signal ratio; also: potency is read from the fitted curve at half-maximal effect; % is scaled to controls: 0 for no effect and ±100 for the full control effect
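Read-out is the ratio of GFP to DsRed2 object intensity, acquired by 488 nm laser-scanning cytometry on HeLa lamin A-EGFP minigene reporter cells. Compound incubation 48 hrs at 37 °C in Opti-MEM with 2% FBS; DMSO 0.5% final.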
Sfp PPTase inh – qHTS Assay for Inhibitors of Bacillus subtilis Sfp phosphopantetheinyl transferase (PPTase). Potency, µM, inactives show largest response in the series, negative = inhibition, hits mostly inhibitors. 4'-phosphopantetheinyl transferase ffp (Bacillus subtilis), Q9F4F7. actives 3.5% (n = 310,000). Biochemical Sfp PPTase activity, qHTS. AID 1490, 2009;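 also: the enzyme is Sfp with the accession as filed and its product quenches rhodamine fluorescence; potency is read from the fitted curve at half-maximal effect; 0% = enzyme reaction without inhibitor and -100% = no enzyme wells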
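After 15 min at room temperature with compound, 15 nM Sfp received 5 uM rhodamine-CoA plus 12.5 uM BHQ-2-ybbR (50 mM Hepes pH 7.6, 10 mM MgCl2). Rate came from the fluorescence difference over 30 min, ex 525/em 598 nm.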
Numbers without * were called inactive; ? = inconclusive; . = not tested or not shown; ! = not active in a repeat; [ ] = remark or other dose. Unless noted, calls follow the shape of the dose curve; as a rule, active = well fitted curve in the direction sought with a large enough effect; inconclusive = small, poorly fitted or top-dose-only effect, or another doubt; inactive = no such curve, though single readings can be large; an effect the other way counts as inactive or inconclusive.

SMILES | ALDH1A1 inh | KDM4E inh | G9a inh | miR-21 reporter | LMNA splice mod | Sfp PPTase inh
CCc1ccc(NC(=O)N2CCN(c3nnc(C)c4c(C)n(-c5ccc(Cl)cc5)nc34)CC2)cc1 | . | . | 18%[59 µM] | -4% | ? | .
O=C(/C=C/Nc1ccc(F)cc1Br)c1ccccc1 | 2% | -14% | -5% | -6% | 10% | 27%
O=C(NNc1ccc(Cl)cc1)C1CCC1 | -2% | -5% | 18µM* | 16% | ? | 12%
COc1ccc(OC)c(CCNC(=O)Cn2sc3nc(C)cc(C)c3c2=O)c1 | 2.5µM* | 28µM* | 1µM* | 29% | -1% | 1.4µM*
CCn1c(SCC(=O)Nc2ccc(N3CCOCC3)c(Cl)c2)nnc1-c1ccc(N)cc1 | ? | -1% | 45µM* | -3% | -1% | 4%
CN(CCOc1ccccc1Cl)Cc1ccccc1 | . | . | 10µM* | -11% | . | ?
Cc1cccc(C)c1N1CC(c2nc3ccccc3n2CC(=O)OC(C)C)CC1=O (stereo unspecified) | . | . | -43%[59 µM] | -3% | . | .
Cc1ccc(/C=C/C(=O)Nc2ccc(S(=O)(=O)Nc3onc(C)c3C)cc2)cc1 | . | . | ? | -9% | . | 8%
COCCN1C(=O)C(=O)/C(=C(/O)c2ccc(S(=O)(=O)N3CCOCC3)cc2)C1c1ccc(O)cc1 (stereo unspecified) | . | ? | 71µM* | -3% | . | ?
Cc1cccc(N=CC=C2OC(C)(C)C(C)(C)O2)c1 | ? | ? | ? | -34% | -12% | 6%
O=C(OCC(=O)N1CCN(c2ccccc2)CC1)c1ccc2ccccc2n1 | 8.9µM* | 0% | 36%[12.7 µM] | 8% | 2% | 9%
Cc1cc(=O)[nH]c(/N=C(\N)Nc2cccc3ccccc23)n1 | 14% | 4% | 79µM* | -2% | 11% | -2%
Cc1ccsc1C(=O)N1CCCC(CCC(=O)NCc2ccccc2F)C1 (stereo unspecified) | -4% | 5% | -11% | -9% | 2%[46 µM] | -8%
CN(/N=C/c1ccc2c(c1)OCO2)c1ccccc1 | 2% | -3% | 10µM* | -66% | -6% | ?
CCCCCOCC1CC(C/C(C)=N/NC(N)=S)C(=O)O1 (stereo unspecified) | ? | 2% | 15% | 14% | ? | 45µM*
COc1cc(CNCc2ccncc2)cc(Br)c1OCc1ccccc1F | -3% | -4% | 19%[2.33 µM] | 20% | ? | -4%
CCCCC(=O)NNC(=O)CC(=O)Nc1ccccc1C(=O)O | . | -2% | -1% | -7% | . | ?
Cc1ccc2nc3c(c(N)c2c1)CCN3c1ccccc1 | ? | ? | 18µM* | -27% | ? | -16%
COCCN=c1scc(-c2ccccc2)n1/N=C/c1c[nH]c2ccccc12 | ? | 0% | 13µM* | -25% | ? | -12%
CCN(CC(=O)Nc1ccc(C(=O)Nc2ccc(OC)cc2)cc1)Cc1nc2ccccc2c(=O)[nH]1 | . | -19% | 35µM* | -19% | . | -28%
CC(=O)Nc1ccc(N=C(C2=C(O)c3ccccc3C2=O)c2ccccc2)cc1 | -13% | -6% | 40µM* | -28% | ? | -9%
Cc1ccc(N(Cc2cc(=O)[nH]c3ccccc23)C(=O)CCl)c(C)c1 | . | . | 50µM* | ? | . | -12%
CCC/C=C(\CCC)C(NC(=O)c1ccco1)c1ccc(C(=O)OC)cc1 (stereo unspecified) | -14% | -4% | . | . | . | 14%
O=[N+]([O-])/C=C/c1cn(Cc2ccc(Cl)cc2)c2ccccc12 | ? | 9% | 13%[59 µM] | -6% | ? | -12%
COc1ccccc1C1C(C#N)=C(N)Oc2cc(C)n(Cc3ccccn3)c(=O)c21 (stereo unspecified) | ? | ? | 35µM* | -2% | 5% | 50µM*
SMILES | ALDH1A1 inh | KDM4E inh | G9a inh | miR-21 reporter | LMNA splice mod | Sfp PPTase inh
CCn1c(C(=O)NCc2ccccc2OC)cc2sccc21 | . | . | 0%[59 µM] | 4% | . | .
COc1ccc(Cl)cc1N1Cc2ccccc2C1 | ? | -10% | ? | -1% | 8% | 6%
CC(C)c1cnc2c(c1SCC(=O)N1CCCCC1)c(=O)n(C)c(=O)n2C | . | . | ? | -5% | 0%[46 µM] | .
CCC(C)(C)n1nnnc1C(c1cc2ccc(OC)cc2[nH]c1=O)N1CCCCC1 (stereo unspecified) | ? | -16% | ? | -7% | 15% | 3%
C[C@@H](NC(=O)[C@@H]1Cc2ccccc2CN1C(=O)OC(C)(C)C)C(=O)NC1CCCCC1 | . | . | 79µM* | -2% | . | 1%
NC(=O)C1CCN(CC(=O)NC2CCCc3ccccc32)CC1 (stereo unspecified) | 14% | 16% | 43% | 11% | . | 3%
O=[N+]([O-])c1cc(S(=O)(=O)O)cc([N+](=O)[O-])c1NN(c1ccccc1)c1ccccc1 | . | . | 50µM* | 0% | . | -24%
C=CCn1c(SCC(=O)NCCOC)nc2scc(-c3ccco3)c2c1=O | 7.9µM* | -24% | 45µM* | -9% | 10% | 10µM*
CC(C)CCCN1C(N(C)C)=NC[C@@H]1Cc1ccccc1 | . | . | 16%[2.33 µM] | . | . | .
CN(CC(=O)Nc1ccccc1Cl)C1CCCCC1 | . | . | 29% | 0% | . | 13%
CS(=O)(=O)c1nc(-c2ccccc2)c(-c2ccccc2)[nH]1 | 8% | -1% | 45µM* | -5% | 15% | ?
CCCn1c2ccc(C)cc2c2nnc(SCCN3CCOCC3)nc21 | . | . | 1% | 3% | . | -13%
Cn1nc(C(=O)NCc2ccc(F)cc2)c2ccccc2c1=O | 1% | 6% | -7%[59 µM] | -2% | ? | -4%
COc1cccc(OCC(=O)NNC(=O)C(=O)N2CCCC2)c1 | 3% | 12% | -6% | -2% | 10% | 0%
Cc1cc(OCC(=O)OCC(=O)NCc2ccco2)ccc1Cl | . | . | -33% | . | . | .
CCN(CC)c1ccc(NC(=O)CN2C(=O)CC(C)(C)S(=O)(=O)c3ccccc32)c(C)c1 | -9% | ? | 8.9µM* | -7% | -12% | -17%
C/C(=C/c1oc2ccc(O)cc2c1[N+](=O)[O-])N(C)C | -15% | ? | 79µM* | -25% | -4% | 71µM*
O=[N+]([O-])c1ccc(COc2ccc(CNc3ccccc3)cc2)cc1 | 4% | 1% | 8%[59 µM] | -25% | -6% | -2%
O=C(CSc1nc2ccc([N+](=O)[O-])cc2s1)c1ccc2ccccc2c1 | 11µM*! | 4% | . | -3% | . | 6%
CC(=O)Nc1ccc(C(=O)CN2CCN(c3ccccc3)CC2)cc1 | . | . | ? | 1% | . | -18%

Compound activity (PubChem)
